Screening data as filed in PubChem.
In the library only some 7.9% were active in any assay of this set; here they are far more common.
HT1080-NT tox: kills 2HG-producing HT-1080-NT fibrosarcoma cells | 360,000 compounds, 1.6% hits | AID 686970 | HT-1080-NT fibrosarcoma viability, CellTiter-Glo ATP luminescence, 48 h | Potency, µM (doses to about 46.1 µM), most hits filed as cytotoxic;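 also: NT is the 2HG producing partner of a matched IDH1 knockdown line; nearly all actives have a fitted effect of over 55% in size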
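Toxicity toward the 2HG-producing NT line was scored as %Activity, normalised to DMSO and no-cell wells, from CellTiter-Glo luminescence after 48 hours' treatment.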
HT1080 IDH1KD tx: toxicity to HT-1080 IDH1 knockdown cells (counter line); HT-1080 IDH1 knockdown viability, ATP luminescence, 48 h; Potency, µM (top dose mostly 46.1 µM), most hits filed as cytotoxic; 360,000 compounds, 2% hits; AID 686971
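Assay cells: HT-1080 with IDH1 knockdown, 750 per well, RPMI/5% FBS. Exposure: 48 h at 37 °C following 2 h pre-incubation. Read: CellTiter-Glo luminescence; fitted concentration-response, curve class assigned.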
KB-V1 MDR tox: KB-V1 MDR subline cytotoxicity; KB-V1 MDR cells viability, CellTiter-Glo, 72 h; Potency, µM (highest dose often 46.1 µM), actives largely listed as cytotoxic; 400,000 compounds, 3.4% hits; also: nearly all actives have a fitted effect of over 60% in size
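KB-V1, DMEM (no phenol red) + 10% FBS; cpd pin-transferred, titration series; 72 h, 37 degrees C; CellTiter-Glo, luminescence. Data normalized, curve-fit.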
KB-3-1 tox: kills parental KB-3-1 adenocarcinoma cells | 400,000 compounds, 1.4% hits | Potency, µM (top dose mostly 46.1 µM), actives largely listed as cytotoxic | AID 1347075 | KB-3-1 viability, CellTiter-Glo ATP luminescence, 72 h; also: nearly all actives have a fitted effect of over 60% in size
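Luminescent ATP read-out (CellTiter-Glo) measures survival of drug-naive KB-3-1 cells after 72 h compound exposure at 37 °C. Titration series was screened from lowest to highest concentration, with DMSO vehicle plates as background controls.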
MCF10A rereplic: inducers of DNA re-replication in MCF 10A breast cells | MCF 10A DNA re-replication, Hoechst nuclear intensity, 48 h | Potency, µM (doses to about 46.1 µM), hits mostly activators | 350,000 compounds, 2.9% hits | AID 624296; also: nearly all actives have a fitted effect of over 50% in size
SW480 rerep: inducers of DNA re-replication in SW480 colon cancer cells; SW480 DNA re-replication, Hoechst DNA content imaging, 48 h; Potency, µM (top dose mostly 46.1 µM), most hits filed as activators; 340,000 compounds, 1.8% hits; AID 624297; also: nearly all actives have a fitted effect of over 55% in size
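Readout is total intensity of Hoechst-stained nuclei, excited at 405 nm and collected at 500-530 nm. Compound treatment lasted 48 hr at 37 C in 5% CO2 before staining.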
Numbers stand for hits; 0 = inactive; ? = inconclusive; - = no result given; ! = a repeat was not active; [ ] = remark or other dose. Calls follow the shape of the dose curve; as a rule, active = well fitted curve in the direction sought with a large enough effect; inconclusive = small, poorly fitted or top-dose-only effect, or another doubt; inactive = no such curve, though single readings can be large; an effect the other way counts as inactive or inconclusive.

SMILES | HT1080-NT tox | HT1080 IDH1KD tx | KB-V1 MDR tox | KB-3-1 tox | MCF10A rereplic | SW480 rerep
COc1ccc(-c2nc(N3CCCCCC3)sc2C(=O)c2ccccc2)cc1 | 0 | 0 | 0 | 0 | 14.6µM | 0
O=C(c1ccccc1Oc1ccc(C(F)(F)F)cc1[N+](=O)[O-])N1CCOCC1 | 0 | 0 | 0 | 0 | 0 | 0
CCOC(=O)C(=O)NNc1cccc(C)c1C | 0 | 0 | 0 | 0 | 8.2µM | 0
O=c1c2ccccc2nc2sc(Nc3cccc(C(F)(F)F)c3)nn12 | - | - | 0 | 0 | - | -
O=S(=O)(c1ccccc1)N1CCC(O)(CSc2ccc(Cl)cc2)CC1 | ? | 0 | 23µM | ? | ? | 0
CCOC(=O)/C=C(C)/C=C/C=C(C)/C=C/c1c(C)cc(OC)c(C)c1C | - | - | - | - | 27µM | 0
Cn1c(=O)c2c(ncn2CC(=O)OCC(=O)Nc2cccc(C#N)c2)n(C)c1=O | 0 | 0 | 0 | 0 | - | -
COc1cc2c(cc1OC)C(Cc1ccccc1[N+](=O)[O-])=NCC2 | 0 | 0 | 21µM | ? | 0 | 0
CC(=O)Nc1nnc(-c2ccco2)o1 | 0 | 0 | 0 | 0 | 0 | 0
COc1cc(OC)nc(C(NC(=O)C2CCN(Cc3ccc(N(C)C)cc3)CC2)c2ccc(F)cc2)n1 (stereo not given) | 0 | 0 | 0 | 0 | - | -
CC1=C(C(=O)N2CCOCC2)CC(CC(=O)NCCN2CCOCC2)C(=O)N1Cc1ccc(F)cc1 (stereo not given) | 0 | 0 | 0 | 0 | - | -
Cc1ccc(-n2nnnc2-c2cnc3ccc(Cl)cc3c2-c2ccccc2)cc1 | 0 | 0 | ? | 7.3µM | 21µM | ?
Cc1cccc(-n2c(C)nc3cc(C(=O)NCc4ccc5c(c4)OCO5)ccc32)c1 | 0 | 0 | 16µM | 0 | 0 | ?
Cc1onc(-c2ccccc2)c1C(=O)NC(=S)NNC(=O)c1ccccc1O | 8.2µM | 5.2µM | ? | ? | 0 | 0
COc1ccc(/C=N/NC(=O)CCn2cnc(-c3ccccc3)c2-c2ccccc2)cc1OC | 9.2µM | 8.2µM | ? | 6.5µM | 8.2µM | 21µM
Cc1cc(C)n2nc(/C(C#N)=C/c3ccccn3)c(C#N)c2n1 | 0 | 0 | 0 | 0 | 6.5µM | 3.3µM
CCCC(=O)Nc1cccc2c1CCCC2 | 0 | 0 | 0 | 0 | 0 | 0
CCCCOc1ccc(-c2cc(C(=O)NNC(=S)NCC)c3ccccc3n2)cc1 | 18µM | ? | 6.5µM | 7.3µM | 0 | 0
COc1ccc(S(=O)(=O)C(C#N)c2nc3ccccc3nc2N2CCCC(C)C2)cc1 (stereo not given) | 0 | 0 | 0 | 0 | 12µM | 0
C[C@@H](CSc1ccccc1)CN1CC[C@H](C(C)(C)C)CCC1=O | 0 | 0 | 18µM! | ? | ? | 0
COc1ccc(F)cc1CSc1nnnn1-c1ccc(O)cc1 | 0 | 0 | 16.4µM | 0 | 0 | 0
Cc1c(Cl)cccc1NC(=O)Cn1nnc2sc3c(c2c1=O)CCCC3 | - | - | 0 | 0 | - | -
Cc1ccc(NC(=O)c2ccc(S(=O)(=O)N3CCCC3)cc2)cc1 | 0 | 0 | 23µM | 0 | 0 | 0
CCOc1ccc(-c2cc(C(=O)O)c3ccccc3n2)cc1 | ? | 11µM | 0 | 0 | 0 | 0
COc1ccc(C2CC(c3cccs3)=NN2C(=O)CSc2nnnn2C)cc1OC (stereo not given) | 0 | 0 | 0 | 0 | 0 | 0
SMILES | HT1080-NT tox | HT1080 IDH1KD tx | KB-V1 MDR tox | KB-3-1 tox | MCF10A rereplic | SW480 rerep
COC(=O)c1cccc(Cn2c(Cl)c(/C=N/Nc3ccccc3C)sc2=O)c1 | 0 | 0 | ? | 0 | 26µM | 10µM
COCCn1c(C2CCCCC2)nc2sc3ccccc3c(=O)c2c1=O | ? | 0 | 4.11µM | 0 | 0 | 0
COC(=O)c1sccc1S(=O)(=O)N(CC(=O)Nc1ccccc1)c1ccccc1 | - | - | 0 | 0 | - | -
COc1ccc(CCC(C)NCC2CCCCC2)cc1 (stereo not given) | 0 | 0 | 21µM | ? | ? | ?
O=C(CSc1n[nH]c(-c2ccccc2Cl)n1)NCCc1ccccc1 | - | - | 0 | 0 | - | -
Nc1n[nH]c2cccc(Cl)c12 | 0 | 0 | 0 | 0 | ? | 0
COC(=O)/C=C1\OCc2ccc(C)cc21 | 0 | 0 | 0 | 0 | - | -
O=C(O)COc1ccc2oc3c(c2c1)CCCC3 | 0 | 0 | 0 | 0 | 2.06µM | 0
N#CC1=C(S)N(c2ccccc2)C(c2ccc(-c3cccc(Cl)c3)o2)NC1=O (stereo not given) | 0 | 0 | 0 | 0 | ? | 23µM
COc1cc(NC(=O)c2ccc(-c3c(C)noc3C)c3ccoc23)cc(OC)c1OC | 0 | ? | 5.8µM | ? | - | -
O=C(CCC1CCCCC1)N1CCN(Cc2ccc3c(c2)OCO3)CC1 | 0 | 0 | 23µM | ? | 0 | 0
Cc1ccccc1Cn1cc(NC(=O)c2cc3nc(-c4ccco4)cc(C(F)(F)F)n3n2)cn1 | 0 | 0 | 0 | 0 | 0 | 0
CCOC(=O)CCNC(=O)N1CCN(S(=O)(=O)c2ccc3c(ccn3C)c2)CC1 | - | - | 0 | 0 | - | -
CCc1nc2c(OCc3ccccc3C)cccn2c1N(C)C(=O)c1ccco1 | 0 | 0 | 0 | 0 | - | -
CS(=O)(=O)N1CCc2cc(C(=O)Nc3ccc(Cl)c(C(F)(F)F)c3)ccc21 | - | - | 0 | 0 | - | -
Cc1ccc(C(C(=O)NC2CCCC2)N(C(=O)CCC(=O)Nc2cc(C)on2)c2ccccc2)cc1 (stereo not given) | 0 | 0 | 0 | 0 | 0 | 0
C=CCn1c(=O)[nH]c2cc(C(=O)N3CCN(c4ccc(C(C)=O)cc4)CC3)ccc2c1=O | 0 | ? | 0 | 0 | 0 | 0
COCCNC(=S)Nc1ccc2nc(N3CCCC3)cc(C)c2c1 | 0 | 0 | 16µM | 0 | 0 | 0
COc1cccc(CNC(=O)CSc2nc3ccccc3nc2Cc2ccc(C)cc2)c1OC | - | - | 0 | 0 | - | -
CC1CCCC(C)N1S(=O)(=O)c1ccc(S(=O)(=O)NCCc2ccncc2)cc1 (stereo not given) | 0 | 0[9.24 µM] | ? | 0 | 0 | 0
COc1ccc(OC)c(/C=C2\SC(=S)N(Cc3cccnc3)C2=O)c1 | 0 | 0 | 15µM | ? | 6.5µM | 16µM
N#CC1=C(N)Oc2cc3c(cc2C1c1ccc(Cl)cc1)OCO3 (stereo not given) | 0 | ? | 0 | 0 | 0 | 0
COc1ccccc1NC(=O)CSc1nnnn1-c1ccccc1OC | 0 | 0 | 0 | 0 | 0.65µM | 0
